Laboratory results from PubChem BioAssay (Tox21).
Results filed as inconclusive are left out. Calls of active or inactive are those of the source. Unless noted, calls follow the shape of the full dose curve.

Columns and labels:
[1] = Nuclear factor erythroid 2-related factor 2/antioxidant responsive element (Nrf2/ARE) small molecule agonists: qHTS cell viability counter screen in human keratinocytes (AID 1919968; active = well fitted curve in the direction sought with a large enough effect in the repeat runs; an effect the other way counts as inactive or inconclusive; also: nearly all actives have a fitted effect of over 55% in size)
Method in brief: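 Cells of the KeratinoSens line were plated at 1,500 per well and left for 5 h before compound transfer from DMSO stocks. After a 23 h incubation (37 C, 5% CO2), CellTiter-Fluor was added. Signal was taken as fluorescence intensity 1 h later.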

[2] = Nuclear factor erythroid 2-related factor 2/antioxidant responsive element (Nrf2/ARE) small molecule agonists: luciferase reporter gene qHTS assay in human keratinocytes (AID 1919969); also: nearly all actives have a fitted effect of over 35% in size
[3] = target: Gonadotropin-releasing hormone receptor (Homo sapiens) (UniProt P30968); assay: Human gonadotropin-releasing hormone receptor (GnRHR) small molecule agonists, calcium flux assay in GnRHR-HEK293 cells (AID 1920063); also: nearly all actives have a fitted effect of over 35% in size
Gonadotropin-releasing hormone receptor (Homo sapiens), sequence (P30968 whole entry, looked up): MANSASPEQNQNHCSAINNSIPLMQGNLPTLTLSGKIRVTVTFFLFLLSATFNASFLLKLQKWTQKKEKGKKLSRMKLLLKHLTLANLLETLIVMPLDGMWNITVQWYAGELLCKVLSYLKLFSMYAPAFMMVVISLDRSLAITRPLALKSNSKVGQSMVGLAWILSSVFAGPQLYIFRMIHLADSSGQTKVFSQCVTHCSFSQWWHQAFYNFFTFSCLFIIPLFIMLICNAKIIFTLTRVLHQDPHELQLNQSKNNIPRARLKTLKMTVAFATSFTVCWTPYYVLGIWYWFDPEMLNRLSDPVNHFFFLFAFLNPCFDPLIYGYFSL
Method in brief: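 Compounds dissolved in DMSO are pin-transferred onto dye-loaded GnRHR-HEK293 cells, which were seeded 18 h before at 37 C/5% CO2. Calcium signal is read as fluorescence intensity at 1 s intervals for 3 min.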

[4] = target: KiSS-1 receptor (Homo sapiens) (UniProt Q969F8); assay: Human kisspeptin (KISS1R) small molecule agonists, calcium flux assay in KISS1R-HEK293 cells (AID 1920064; active = well fitted curve in the direction sought with a large enough effect in the repeat runs; an effect the other way counts as inactive or inconclusive)
KiSS-1 receptor (Homo sapiens), sequence (Q969F8 whole entry, looked up): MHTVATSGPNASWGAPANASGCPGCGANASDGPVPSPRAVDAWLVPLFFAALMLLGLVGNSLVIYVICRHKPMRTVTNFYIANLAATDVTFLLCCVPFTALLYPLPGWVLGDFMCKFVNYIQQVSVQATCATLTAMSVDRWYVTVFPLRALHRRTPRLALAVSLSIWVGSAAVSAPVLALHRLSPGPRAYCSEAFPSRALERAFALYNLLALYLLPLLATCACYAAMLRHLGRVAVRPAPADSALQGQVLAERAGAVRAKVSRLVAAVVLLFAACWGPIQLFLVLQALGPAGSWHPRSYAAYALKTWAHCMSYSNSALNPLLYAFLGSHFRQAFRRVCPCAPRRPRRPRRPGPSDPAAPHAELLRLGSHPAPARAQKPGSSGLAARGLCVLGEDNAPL
Method in brief: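 Cell line: HEK293, stable human KISS1R. Dye loading 1 h at 37 C after 18 h culture. Read: kinetic fluorescence, 480/540 nm, 3 min at 1 s intervals.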

[5] = G protein-coupled receptor (GPCR) small molecule agonists, calcium flux assay: HEK293 wild type cell line counter screen (AID 1920065)
Method in brief: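 Tox21 10K compounds, 15 concentrations each in triplicate, pin-transferred in DMSO onto dye-loaded cells; kinetic read at 480/540 nm for 3 min, 1 s intervals.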

[6] = p53 small molecule agonists, cell-based qHTS assay with human liver microsomes (AID 1963577)
Method in brief: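 p53RE-bla reporter cells were pre-incubated 5 h at 37 C, then treated with compounds plus human liver microsomes (0.5 mg/mL final) and NADPH (0.5 mg/mL final) for 16 h at 37 C. Beta-lactamase activity was read by LiveBLAzer fluorescence after 2 h at room temperature.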

[7] = p53 small molecule agonists, cell-based qHTS assay with rat liver microsomes (AID 1963578)
Method in brief: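 p53RE-bla cells were exposed to compounds together with rat liver microsomes (0.5 mg/mL final) and NADPH (0.5 mg/mL final) for 16 h at 37 C, then read by LiveBLAzer beta-lactamase fluorescence after 2 h at room temperature.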

[8] = p53 small molecule agonists, cell-based qHTS assay with human liver microsomes: qHTS cell viability counter screen (AID 1963579); also: nearly all actives have a fitted effect of over 45% in size
Method in brief: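 p53RE-bla cells (4,000/well) were pre-incubated 5 h at 37 C, then given compounds in DMSO plus human liver microsomes (0.5 mg/mL final) and NADPH (0.5 mg/mL final) for 16 h at 37 C. Viability was read by CellTiter-Glo luminescence.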

[9] = p53 small molecule agonists, cell-based qHTS assay with rat liver microsomes: qHTS cell viability counter screen (AID 1963580); also: nearly all actives have a fitted effect of over 45% in size
Method in brief: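 Luminescent ATP readout (CellTiter-Glo, 30 min at room temperature) reports viability of p53RE-bla HCT-116 cells after 16 h at 37 C with test compounds under metabolic activation by rat liver microsomes and NADPH at 0.5 mg/mL final each.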

[10] = target: 5-hydroxytryptamine receptor 2A (Homo sapiens) (UniProt P28223); assay: 5-hydroxytryptamine receptor 2A (HTR2A) small molecule antagonists, cell-based qHTS assay (AID 1963586); also: nearly all actives have a fitted effect of over 45% in size
5-hydroxytryptamine receptor 2A (Homo sapiens), sequence (P28223 whole entry, looked up): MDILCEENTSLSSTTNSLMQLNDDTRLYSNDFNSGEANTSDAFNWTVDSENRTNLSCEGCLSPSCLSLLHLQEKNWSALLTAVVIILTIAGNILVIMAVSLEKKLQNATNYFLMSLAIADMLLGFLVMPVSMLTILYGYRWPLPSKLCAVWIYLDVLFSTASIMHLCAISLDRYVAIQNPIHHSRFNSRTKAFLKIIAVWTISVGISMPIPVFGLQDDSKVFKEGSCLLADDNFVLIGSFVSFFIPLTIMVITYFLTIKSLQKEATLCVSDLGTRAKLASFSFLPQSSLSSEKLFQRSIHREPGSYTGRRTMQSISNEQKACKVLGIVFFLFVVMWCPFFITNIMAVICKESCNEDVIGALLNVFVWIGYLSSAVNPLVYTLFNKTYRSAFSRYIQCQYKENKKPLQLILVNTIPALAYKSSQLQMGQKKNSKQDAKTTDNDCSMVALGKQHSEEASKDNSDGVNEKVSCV
Method in brief: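 CHO cells stably expressing human HTR2A were plated for 18 h at 37 C, then loaded with calcium dye for 1 h. Compounds were preincubated 5 min at room temperature before DOI (4 nM solution) was added. Kinetic fluorescence was read for 3 min.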

[11] = target: 5-hydroxytryptamine receptor 2A (Homo sapiens) (UniProt P28223); assay: 5-hydroxytryptamine receptor 2A (HTR2A) small molecule agonists, cell-based qHTS assay (AID 1963587); also: nearly all actives have a fitted effect of over 30% in size
Method in brief: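 HTR2A-CHO cells, plated 18 h at 37 C/5% CO2, dye-loaded 1 h at 37 C; compounds in DMSO added by pin tool (agonist mode). Intracellular calcium flux read as kinetic fluorescence on FDSS over 2 min at 1 s intervals.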

[12] = target: Muscarinic acetylcholine receptor M1 (Homo sapiens) (UniProt P11229); assay: Cholinergic receptor muscarinic 1 (CHRM1) small molecule antagonists, cell-based qHTS assay (AID 1963588); also: nearly all actives have a fitted effect of over 40% in size
Muscarinic acetylcholine receptor M1 (Homo sapiens), sequence (P11229 whole entry, looked up): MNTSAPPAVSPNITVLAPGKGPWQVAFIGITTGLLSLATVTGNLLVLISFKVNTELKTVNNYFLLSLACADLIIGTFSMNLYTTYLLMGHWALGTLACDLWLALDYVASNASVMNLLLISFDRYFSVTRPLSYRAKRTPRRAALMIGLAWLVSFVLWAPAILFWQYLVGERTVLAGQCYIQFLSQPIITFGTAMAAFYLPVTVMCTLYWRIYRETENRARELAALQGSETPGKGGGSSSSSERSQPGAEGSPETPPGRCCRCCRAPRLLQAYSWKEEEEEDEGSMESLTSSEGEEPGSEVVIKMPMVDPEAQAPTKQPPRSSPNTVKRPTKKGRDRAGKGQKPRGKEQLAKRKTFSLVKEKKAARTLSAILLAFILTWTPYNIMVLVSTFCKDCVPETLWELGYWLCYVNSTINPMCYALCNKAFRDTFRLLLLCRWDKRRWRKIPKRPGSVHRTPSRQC
Method in brief: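 Compounds were tested at 15 concentrations in three independent runs. Dye-loaded CHRM1-CHO cells were exposed 5 min at room temperature before stimulation by acetylcholine added at 50nM. Intracellular calcium was read kinetically on FDSS for 3 min.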

[13] = target: Muscarinic acetylcholine receptor M1 (Homo sapiens) (UniProt P11229); assay: Cholinergic receptor muscarinic 1 (CHRM1) small molecule agonists, cell-based qHTS assay (AID 1963589); also: nearly all actives have a fitted effect of over 35% in size
Method in brief: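 Homogeneous fluorescence calcium flux, agonist mode. Human M1-expressing CHO cells; compound dosed at 15 concentrations, three independent runs; signal sampled every 1 sec.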

[14] = cAMP Responsive Elements (CRE) small molecule agonists, cell-based qHTS assay (AID 1963590)
Method in brief: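 HEK 293T cells stably bearing CRE-bla were plated at 2,000 cells per well and rested 18 h. Compounds, positive controls or DMSO were added for 3 h at 37 C. LiveBLAzer B/G substrate was then loaded for 2 h at room temperature.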

[15] = cAMP Responsive Elements (CRE) small molecule antagonists, cell-based qHTS assay (AID 1963591; active = well fitted inhibition curve with a large enough effect in the signal ratio in the repeat runs, not every such curve was filed as active; the % refers to the signal ratio)
Method in brief: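 First, CRE-bla HEK293T cells settled 18 h at 37 C. Next, compound and 0.25 uM final NKH477 were applied for 3 h. Last, LiveBLAzer B/G substrate was loaded for 2 h at room temperature.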

[16] = target: Beta-2 adrenergic receptor (Homo sapiens) (UniProt P07550); assay: Adrenergic beta2 receptor (ADRB2) small molecule antagonists, cell-based qHTS assay (AID 1963592); also: series mostly up to about 92 µM; nearly all actives have a fitted effect of over 50% in size
Beta-2 adrenergic receptor (Homo sapiens), sequence (P07550 whole entry, looked up): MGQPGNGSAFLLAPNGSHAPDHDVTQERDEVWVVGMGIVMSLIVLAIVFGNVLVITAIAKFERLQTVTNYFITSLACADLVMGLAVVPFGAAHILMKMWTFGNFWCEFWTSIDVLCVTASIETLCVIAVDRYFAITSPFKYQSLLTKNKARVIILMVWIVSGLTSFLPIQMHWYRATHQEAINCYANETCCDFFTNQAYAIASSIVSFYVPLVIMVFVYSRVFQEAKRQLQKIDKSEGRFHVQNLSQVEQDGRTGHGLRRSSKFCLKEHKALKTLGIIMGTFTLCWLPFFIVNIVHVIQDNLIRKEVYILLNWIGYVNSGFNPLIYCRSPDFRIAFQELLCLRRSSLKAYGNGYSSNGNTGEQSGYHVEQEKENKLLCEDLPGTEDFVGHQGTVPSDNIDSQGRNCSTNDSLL
Method in brief: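 Assay format: CHO-ADRB2 cells, 18-20hr seeding at 37C/5% CO2, then compound plus 1nM isoproterenol agonist mix for 0.5hr RT. Homogeneous time-resolved fluorescence cAMP detection after 1hr, expressed as 665/615 nm ratio.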

[17] = target: D(2) dopamine receptor (Homo sapiens) (UniProt P14416); assay: Dopamine D2 receptor (DRD2) small molecule agonists, cell-based qHTS assay (AID 1963594); also: nearly all actives have a fitted effect of over 35% in size
D(2) dopamine receptor (Homo sapiens), sequence (P14416 whole entry, looked up): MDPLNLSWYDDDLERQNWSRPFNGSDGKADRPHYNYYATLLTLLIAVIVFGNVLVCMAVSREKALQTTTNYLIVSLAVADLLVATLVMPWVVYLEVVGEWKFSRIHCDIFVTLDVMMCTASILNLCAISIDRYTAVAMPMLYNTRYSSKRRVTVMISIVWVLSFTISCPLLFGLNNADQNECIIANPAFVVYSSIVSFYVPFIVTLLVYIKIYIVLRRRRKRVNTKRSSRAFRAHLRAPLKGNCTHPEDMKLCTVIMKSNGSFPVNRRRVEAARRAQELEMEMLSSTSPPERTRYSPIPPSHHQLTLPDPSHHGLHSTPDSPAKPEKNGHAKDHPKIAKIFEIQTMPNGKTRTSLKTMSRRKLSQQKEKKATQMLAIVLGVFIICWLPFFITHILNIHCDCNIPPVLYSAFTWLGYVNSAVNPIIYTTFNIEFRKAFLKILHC
Method in brief: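 HEK293 cells stably expressing DRD2 were cultured 24 h at 37 C, then given Ro20-1724 (0.1 mM final) and compounds for 10 min at room temperature. NKH477 (200nM) was then added for 30 min. cAMP was read by HTRF.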

[18] = target: D(2) dopamine receptor (Homo sapiens) (UniProt P14416); assay: Dopamine D2 receptor (DRD2) small molecule antagonists, cell-based qHTS assay (AID 1963595; active = well fitted inhibition curve with a large enough effect in the signal ratio in the repeat runs, with a control signal flat; the % refers to the signal ratio)
Method in brief: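 Cells were plated and grown for 24 h at 37 °C. Ro20-1724 (0.1 mM final) went in first, then compound for 10 min. NKH477 (200 nM) with quinpirole (12 nM) followed for 30 min at RT, then HTRF detection reagents for 1 h.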

[19] = p53 small molecule agonists, cell-based qHTS assay: qHTS cell viability counter screen (AID 1963581); also: nearly all actives have a fitted effect of over 45% in size
Method in brief: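 ATP content measured by luminescence in HCT-116 p53RE-bla cells treated 16 h at 37 C, same wells as the reporter screen.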

[20] = target: Beta-2 adrenergic receptor (Homo sapiens) (UniProt P07550); assay: Adrenergic beta2 receptor (ADRB2) small molecule agonists, cell-based qHTS assay (AID 1963593);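 also: CHO cells stably overexpressing human ADRB2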
Method in brief: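 CHO cells stably over-expressing ADRB2 were plated overnight at 37C, then dosed with compounds plus a stimulation mix containing 100uM IBMX and 25uM Ro-20-1724 for 0.5hr at room temperature. cAMP was measured by HTRF competition, 1hr.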

Measured: Potency

CC1(C)CC(O)CC(C)(C)N1
not listed: [19] | [20]
inactive: all other assays above

OCCCc1cccnc1
not listed: [19] | [20]
inactive: all other assays above

C=CC(=O)OCCOCCOCC
not listed: [18] | [19] | [20]
inactive: all other assays above

Cc1cccc(C(=O)O)c1[N+](=O)[O-]
not listed: [19] | [20]
inactive: all other assays above

NC1[C@H]2CN(c3nc4c(cc3F)c(=O)c(C(=O)O)cn4-c3ccc(F)cc3F)C[C@@H]12 (some centres undefined)
not listed: [10] | [11] | [12] | [13] | [14] | [15] | [20]
inactive: all other assays above

CCCCC(CC)COC(=O)COc1ccc(Cl)cc1C (centres undefined)
not listed: [19] | [20]
inactive: all other assays above

OCCCCCCO
not listed: [19] | [20]
inactive: all other assays above

C1CCN(CN2CCCCC2)CC1
not listed: [17] | [19]
inactive: all other assays above

NS(=O)(=O)c1cc(C(=O)O)cc(N2CCCC2)c1Oc1ccccc1
not listed: [18] | [19]
inactive: all other assays above

C=CCSSCCC
not listed: [14] | [19]
inactive: all other assays above
